Assay [1] in a line: qHTS assay to identify small molecule antagonists of the estrogen receptor alpha (ER-alpha) signaling pathway using the BG1 cell line in the presence of 0.1 nM 17-beta-estradiol - cell viability counter screen (AID 1259241). Also: nearly all actives have a fitted effect of over 40% in size. Also: potency is read from the fitted curve at half-maximal effect. Put shortly:
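CellTiter-Fluor read (30 min, 37C) on ER-alpha/ERE-luc VM7Luc4E2 cells; 22 hr compound treatment; agonist 0.1 nM E2 final; same-well multiplex.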

Assay [2] has as its target Androgen receptor (Homo sapiens) (UniProt P10275). The experiment in a line: qHTS assay to identify small molecule antagonists of the androgen receptor (AR) signaling pathway using the MDA cell line in the presence of 0.5 nM R1881 (AID 1259243). Also: nearly all actives have a fitted effect of over 50% in size. Also: potency is read from the fitted curve at half-maximal effect. Put shortly:
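MDA-kb2 human breast carcinoma cells carrying an MMTV-luciferase reporter (AR- and GR-responsive) were plated, rested 5 hr at 37C, dosed with compounds, then stimulated with 0.5 nM R1881 (final) for 16 hr; luminescence was read after ONE-Glo.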

Assay [3] addresses Estrogen receptor (Homo sapiens) (UniProt P03372). Briefly: qHTS assay to identify small molecule antagonists of the estrogen receptor alpha (ER-alpha) signaling pathway using the BG1 cell line in the presence of 0.1 nM 17-beta-estradiol (AID 1259244). Also: nearly all actives have a fitted effect of over 50% in size. The procedure, abridged: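 VM7Luc4E2 cells (endogenous full-length ER-alpha, stable 4xERE-luciferase) were grown 5 days in phenol red-free medium with charcoal-stripped FBS, then exposed 22 h at 37C to compounds plus 0.1 nM (final) 17beta-estradiol; ONE-Glo luminescence read-out.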

Assay [4] is described as follows: qHTS assay to identify small molecule HDAC inhibitors (AID 1259364). Also: top concentration of the series differs between compounds; nearly all actives have a fitted effect of over 45% in size. The procedure, abridged: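 Wild-type HCT-116 cells were plated overnight, exposed to compounds for 2 h at 37 °C, then given HDAC-Glo class I/II luminogenic reagent for 30 min at room temperature before luminescence was read.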
A short description of assay [5]: qHTS assay to identify small molecule HDAC inhibitors - cell viability counter screen (AID 1259365). Also: series mostly up to about 92 µM; nearly all actives have a fitted effect of over 50% in size. The procedure, abridged: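 To flag cytotoxic hits, 1,500 wild-type HCT-116 cells per well, plated the day before, receive test compounds for 2hr at 37 C before CellTiter-Glo reagent and a luminescence read.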
The nature of assay [6]: qHTS assay to identify small molecule antagonists of the sonic hedgehog signaling (Shh) pathway - cell viability counter screen (AID 1259367). Also: nearly all actives have a fitted effect of over 55% in size. Also: potency is read from the fitted curve at half-maximal effect. Put shortly: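 Using CellTiter-Fluor, viability of Gli1-Luc reporter 3T3 cells is read by fluorescence in the wells used for the Shh luciferase assay. Treatment lasts 23 hr with conditioned medium, then reagent 1 hr at 37C.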
A short description of assay [7]: qHTS assay to identify small molecule agonists of the sonic hedgehog signaling (Shh) pathway (AID 1259368; calls by dose curve; also: series mostly up to about 92 µM; nearly all actives have a fitted effect of over 15% in size). Put shortly: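 NIH/3T3-derived 3T3Gli1-Luc cells carrying a stably integrated Gli1 response element–firefly luciferase reporter were plated, left 4 hr at 37 C, then given compounds in DMSO for 24 hr. Luminescence was read 30 min after adding luciferase reagent.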

Assay [8] can be described thus: qHTS assay to identify small molecule antagonists of the sonic hedgehog signaling (Shh) pathway (AID 1259369; calls by dose curve; also: nearly all actives have a fitted effect of over 45% in size; also: potency is read from the fitted curve at half-maximal effect). The procedure, abridged: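 NIH/3T3-derived 3T3Gli1-Luc cells with stably integrated Gli1-Luc reporter were preincubated 4hr at 37 C, then given compounds in DMSO plus Shh conditioned medium and incubated 24hr. Firefly luciferase luminescence read after 30min reagent at room temperature.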

The target in assay [9] is Estrogen receptor beta (Homo sapiens) (UniProt Q92731). The experiment in a line: qHTS assay to identify small molecule agonists of the estrogen receptor beta (ER-beta) signaling pathway (AID 1259377; active = well fitted activation curve with a large enough effect in the signal ratio in the repeat runs, not every such curve was filed as active; the % refers to the signal ratio). The procedure, abridged:
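Screening used GripTite ER-beta-UAS-bla cells held in 2% charcoal-stripped FBS medium. After overnight (16 hr) compound incubation at 37C, beta-lactamase activity was detected with a FRET substrate by fluorescence.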

A short description of assay [10]: qHTS assay to identify small molecule agonists of the androgen receptor (AR) signaling pathway in the presence of an antagonist - cell viability counter screen (AID 1259379). Also: nearly all actives have a fitted effect of over 25% in size. Also: potency is read from the fitted curve at half-maximal effect. The procedure, abridged: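 MDA-kb2 human breast carcinoma cells (stable MMTV-luciferase, AR/GR responsive) were seeded 3,000 cells/well, pre-incubated 5 hr at 37C without CO2, then given 3.0uM nilutamide and compounds at 15 concentrations for 16 hr. Viability was read by CellTiter-Fluor fluorescence.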

The nature of assay [11]: qHTS assay to identify small molecule agonists of the estrogen receptor beta (ER-beta) signaling pathway - cell viability counter screen (AID 1259380). Also: nearly all actives have a fitted effect of over 30% in size. Also: potency is read from the fitted curve at half-maximal effect. Put shortly:
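ER-beta-UAS-bla HEK293T cells in medium with 2% charcoal-stripped FBS were preincubated 6 hr at 37C, dosed with compound in DMSO for 16 hr, then after the bla read, CellTiter-Glo was added for 30 min at room temperature; luminescence recorded.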

Assay [12] has as its target Androgen receptor (Homo sapiens) (UniProt P10275). The experiment in a line: qHTS assay to identify small molecule agonists of the androgen receptor (AR) signaling pathway in the presence of an antagonist (AID 1259381; calls by dose curve; also: nearly all actives have a fitted effect of over 15% in size; also: potency is read from the fitted curve at half-maximal effect). The procedure, abridged:
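MDA-kb2 human breast carcinoma cells carrying an MMTV-luciferase reporter (AR- and GR-responsive) were treated with compounds at 15 concentrations plus 3.0uM final nilutamide for 16hr at 37C without CO2; luminescence was read after ONE-Glo addition.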

Assay [13] is described as follows: qHTS assay to identify small molecule antagonists of the estrogen receptor beta (ER-beta) signaling pathway - cell viability counter screen (AID 1259382).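 Also: HEK293T cells carrying ER-beta-UAS-bla reporter stimulated with estradiol; series mostly up to about 92 µM; nearly all actives have a fitted effect of over 55% in size.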 Put shortly:
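ER-beta-UAS-bla HEK293T cells (2,000/well, 2% charcoal-stripped FBS) were pre-incubated 6 hr at 37C, then given compound plus 1nM final 17-beta-estradiol for 16 hr. Viability was read in the same wells by CellTiter-Glo luminescence after 30 min at room temperature.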

In assay [14] the target is Estrogen receptor (Homo sapiens) (UniProt P03372). Briefly: qHTS assay to identify small molecule agonists of the estrogen receptor alpha (ER-alpha) signaling pathway in the presence of an antagonist (AID 1259383; calls by dose curve; also: top concentration of the series differs between compounds; nearly all actives have a fitted effect of over 15% in size). The procedure, abridged: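 VM7Luc4E2 cells (endogenous full-length ER-alpha, 4×ERE-luciferase) were precultured 5 days in phenol red-free medium with 10% charcoal-stripped FBS, given 10.0nM ICI-182,780 (final), then treated with compounds at 15 concentrations for 22hr at 37C; luminescence read with ONE-Glo.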

Assay [15] deals with Thyrotropin receptor (Homo sapiens) (UniProt P16473). The experiment in a line: qHTS assay to identify small molecule antagonists of the thyroid stimulating hormone receptor (TSHR) signaling pathway (AID 1259385; calls by dose curve; also: nearly all actives have a fitted effect of over 20% in size). The procedure, abridged:
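Antagonist mode: compound-treated TSHR-expressing HEK293 cells were stimulated with 1.5 ng/mL TSH (final) in presence of Ro20-1724 for 30 min at RT. HTRF cAMP detection after 1 h; each compound tested at 15 concentrations, triplicate.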

Assay [16] can be described thus: qHTS assay to identify small molecule antagonists of the androgen receptor (AR) signaling pathway using the MDA cell line in the presence of 0.5 nM R1881 - cell viability counter screen (AID 1259242). Also: nearly all actives have a fitted effect of over 45% in size. Also: potency is read from the fitted curve at half-maximal effect. The procedure, abridged:
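MDA-kb2 cells (human breast carcinoma, stably carrying MMTV-luciferase reporter) were exposed to compounds with 0.5 nM R1881 (final) for 16 hr at 37C, 0% CO2; viability then read as live-cell protease fluorescence (CellTiter-Fluor, 30 min) in the same wells.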

A short description of assay [17]: qHTS assay to identify small molecule agonists of the sonic hedgehog signaling (Shh) pathway - cell viability counter screen (AID 1259366). Also: nearly all actives have a fitted effect of over 50% in size. Also: potency is read from the fitted curve at half-maximal effect. The procedure, abridged:
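Fluorescence from CellTiter-Fluor reports live cells in this counter screen. NIH/3T3-derived Gli1-Luc reporter cells receive test compounds for 24hr at 37C; reagent goes in at 23hr.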

The target of assay [18] is Estrogen receptor beta (Homo sapiens) (UniProt Q92731). Briefly: qHTS assay to identify small molecule antagonists of the estrogen receptor beta (ER-beta) signaling pathway (AID 1259378; active = well fitted inhibition curve with a large enough effect in the signal ratio in the repeat runs, not every such curve was filed as active; the % refers to the signal ratio). The procedure, abridged: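 Antagonist mode: compounds added to beta-lactamase reporter HEK293T ER-beta-UAS cells stimulated with E2 (1nM final), 16 hr at 37C. LiveBLAzer B/G FRET substrate, 2 hours room temperature, fluorescence read-out.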

Assay [19] in a line: qHTS assay to identify small molecule agonists or antagonists of the thyroid stimulating hormone receptor (TSHR) signaling pathway - wild type cell line counter screen (AID 1259384; calls by dose curve). The procedure, abridged: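 Counter screen in untransfected Hek293: compounds (15-point titration, triplicate) plus phosphodiesterase inhibitor Ro20-1724 added after 18 h plating; 30 min RT. Intracellular cAMP via competitive d2/cryptate immunoassay, 1 h incubation.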

The nature of assay [20]: qHTS assay to identify small molecule phospholipidosis (PLD) inducers (AID 1259344; active = well fitted curve in the direction sought with a large enough effect; an effect the other way counts as inactive or inconclusive). The procedure, abridged: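 Fluorescent phospholipid staining (LipidTOX Red) measured by automated microscopy in fixed HepG2 cells after 24 h treatment; nuclei counterstained with Hoechst 33342; amiodarone as reference inducer.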

Structures are written as SMILES. Values without a mark were called inactive. Results filed as inconclusive are left out. Active and inactive are the calls of the source. Unless noted, calls follow the shape of the dose curve; as a rule, active = well fitted curve in the direction sought with a large enough effect in the repeat runs; inconclusive = weak or mixed curves; inactive = no such curve, though single readings can be large; an effect the other way counts as inactive or inconclusive.
% is scaled to controls: 0 for no effect and ±100 for the full control effect.

Chain of Estrogen receptor (Homo sapiens) (P03372 whole entry, looked up): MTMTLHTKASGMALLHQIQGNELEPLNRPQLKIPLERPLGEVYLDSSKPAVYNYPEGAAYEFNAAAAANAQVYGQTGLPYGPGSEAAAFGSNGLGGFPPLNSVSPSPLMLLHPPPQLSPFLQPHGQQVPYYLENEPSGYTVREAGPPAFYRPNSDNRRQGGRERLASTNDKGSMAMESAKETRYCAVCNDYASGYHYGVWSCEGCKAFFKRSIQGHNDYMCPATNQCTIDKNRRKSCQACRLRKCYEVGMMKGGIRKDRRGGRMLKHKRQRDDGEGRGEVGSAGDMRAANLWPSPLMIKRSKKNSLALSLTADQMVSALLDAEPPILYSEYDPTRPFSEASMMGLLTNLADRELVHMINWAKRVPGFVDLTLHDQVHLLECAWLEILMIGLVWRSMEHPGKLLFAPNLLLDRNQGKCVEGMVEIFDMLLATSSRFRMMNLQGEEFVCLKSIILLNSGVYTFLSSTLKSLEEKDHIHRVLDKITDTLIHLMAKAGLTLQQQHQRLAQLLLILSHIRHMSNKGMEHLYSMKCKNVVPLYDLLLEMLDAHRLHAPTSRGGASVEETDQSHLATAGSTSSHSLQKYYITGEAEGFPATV
Chain of Thyrotropin receptor (Homo sapiens) (P16473 whole entry, looked up): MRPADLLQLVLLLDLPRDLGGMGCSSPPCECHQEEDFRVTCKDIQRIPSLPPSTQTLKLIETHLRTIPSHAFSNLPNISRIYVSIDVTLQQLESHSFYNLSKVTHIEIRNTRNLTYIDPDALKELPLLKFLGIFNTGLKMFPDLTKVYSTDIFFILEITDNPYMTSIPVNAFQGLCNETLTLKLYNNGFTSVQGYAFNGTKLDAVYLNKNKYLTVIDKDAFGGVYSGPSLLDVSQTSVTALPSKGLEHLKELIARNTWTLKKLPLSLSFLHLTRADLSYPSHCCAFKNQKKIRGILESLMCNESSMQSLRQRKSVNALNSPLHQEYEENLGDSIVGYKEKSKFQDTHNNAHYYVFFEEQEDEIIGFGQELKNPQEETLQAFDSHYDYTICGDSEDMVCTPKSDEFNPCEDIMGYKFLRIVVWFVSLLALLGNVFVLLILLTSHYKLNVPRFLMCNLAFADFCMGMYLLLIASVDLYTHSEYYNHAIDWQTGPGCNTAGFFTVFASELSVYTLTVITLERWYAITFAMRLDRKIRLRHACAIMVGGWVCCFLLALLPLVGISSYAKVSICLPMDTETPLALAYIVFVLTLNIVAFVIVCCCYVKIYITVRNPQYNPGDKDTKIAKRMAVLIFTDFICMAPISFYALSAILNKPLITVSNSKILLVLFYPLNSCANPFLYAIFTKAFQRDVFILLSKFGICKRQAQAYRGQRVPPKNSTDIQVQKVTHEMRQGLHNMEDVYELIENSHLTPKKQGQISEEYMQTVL
Chain of Androgen receptor (Homo sapiens) (P10275 whole entry, looked up): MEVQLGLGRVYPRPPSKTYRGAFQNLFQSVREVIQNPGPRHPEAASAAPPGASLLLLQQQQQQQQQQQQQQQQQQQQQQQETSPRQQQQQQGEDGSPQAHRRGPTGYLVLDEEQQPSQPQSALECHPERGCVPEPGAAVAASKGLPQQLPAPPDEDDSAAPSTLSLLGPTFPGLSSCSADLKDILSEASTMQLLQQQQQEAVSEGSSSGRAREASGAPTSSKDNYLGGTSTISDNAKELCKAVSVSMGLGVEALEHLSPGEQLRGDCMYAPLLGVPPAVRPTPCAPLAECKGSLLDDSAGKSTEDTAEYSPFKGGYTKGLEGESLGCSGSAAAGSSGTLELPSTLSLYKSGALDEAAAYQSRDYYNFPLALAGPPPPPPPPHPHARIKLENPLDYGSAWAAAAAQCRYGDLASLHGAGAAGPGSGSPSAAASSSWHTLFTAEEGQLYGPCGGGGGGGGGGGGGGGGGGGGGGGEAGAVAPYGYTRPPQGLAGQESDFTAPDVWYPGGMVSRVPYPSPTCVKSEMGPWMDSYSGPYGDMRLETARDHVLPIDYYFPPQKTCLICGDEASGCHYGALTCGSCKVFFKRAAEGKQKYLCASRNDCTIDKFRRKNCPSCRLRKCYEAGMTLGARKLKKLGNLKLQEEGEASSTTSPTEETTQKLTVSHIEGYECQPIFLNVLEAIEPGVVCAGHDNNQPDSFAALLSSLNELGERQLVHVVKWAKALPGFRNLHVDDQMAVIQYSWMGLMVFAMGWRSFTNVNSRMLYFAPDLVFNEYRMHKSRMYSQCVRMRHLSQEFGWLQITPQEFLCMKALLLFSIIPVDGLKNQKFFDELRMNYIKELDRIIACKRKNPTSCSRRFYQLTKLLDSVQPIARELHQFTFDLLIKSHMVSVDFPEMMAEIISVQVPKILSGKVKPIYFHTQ
Chain of Estrogen receptor beta (Homo sapiens) (Q92731 whole entry, looked up): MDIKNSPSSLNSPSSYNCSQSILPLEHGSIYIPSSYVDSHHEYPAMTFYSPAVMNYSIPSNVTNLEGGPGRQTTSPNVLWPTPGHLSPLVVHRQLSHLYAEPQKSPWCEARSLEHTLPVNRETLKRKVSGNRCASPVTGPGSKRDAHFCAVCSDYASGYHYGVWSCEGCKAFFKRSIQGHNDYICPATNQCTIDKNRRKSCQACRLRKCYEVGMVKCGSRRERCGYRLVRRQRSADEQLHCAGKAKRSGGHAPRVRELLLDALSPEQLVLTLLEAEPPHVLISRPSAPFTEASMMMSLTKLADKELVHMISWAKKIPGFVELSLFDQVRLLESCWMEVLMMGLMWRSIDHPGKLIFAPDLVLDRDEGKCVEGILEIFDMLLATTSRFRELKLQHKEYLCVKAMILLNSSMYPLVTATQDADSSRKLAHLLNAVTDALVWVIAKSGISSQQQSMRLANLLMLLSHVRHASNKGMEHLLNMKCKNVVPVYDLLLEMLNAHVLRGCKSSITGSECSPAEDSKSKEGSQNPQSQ

In the case of `c1ccc(-c2ccccn2)nc1`, the Potency entry in assay [1], in assay [2], in assay [3], in assay [4], in assay [5] and in assay [6] was “inactive” in each case. The Potency entry in [8], in assay [9], in assay [10], in assay [11], in [12] and in assay [13] was “inactive” throughout. Moreover, the Potency result in [14] and in assay [15] was “inactive” in each case. The outcome in [7] was inactive.
`CCN(CC)c1ccc2c(-c3ccccc3C(=O)O)c3ccc(=[N+](CC)CC)cc-3oc2c1`: the Potency is 8.63 µM (active) in [1]; 10.9 µM (active) in assay [16]; 3.44 µM (active) in assay [6]; 34.4 µM (active) in assay [8]; 9.69 µM (active) in assay [10]; 8.63 µM (active) in assay [11]. For the same molecule, the outcome in assay [7] was inactive. The Potency result in [9] and in assay [14] was “inactive” throughout.
`Cc1c(N)cccc1[N+](=O)[O-]`: the Potency result in [1], in assay [16], in assay [5], in assay [17], in [6] and in assay [8] was “inactive” each time. Also, the Potency entry in assay [18], in assay [10], in [11], in assay [13], in [14] and in [19] was “inactive” throughout. In addition, in assay [15], the Potency result is “inactive”. In addition, the result in assay [7] was inactive.
Take `CCCOC(C(=O)OC1CCN(C)CC1)(c1ccccc1)c1ccccc1`: the Potency result in [1], in assay [3], in assay [4], in assay [9], in assay [14] and in assay [19] was “inactive” in each case. Moreover, in assay [15], the Potency entry is “inactive”. Also, the Potency in assay [17] was 13.3 µM (active); in assay [8] it was 21.1 µM (active); in [11], 26.6 µM (active). The call in assay [7] was inactive.
Regarding `CC1OC(=O)C(C)OC1=O` (centres undefined), the Potency entry in [1], in [3], in assay [4], in assay [5], in assay [17] and in assay [6] was “inactive” each time. Moreover, the Potency entry in [8], in assay [9], in assay [18], in [13], in [14] and in [19] was “inactive” in each case. Further, in assay [15], the Potency result is “inactive”. In [7], the result was inactive.
On to `CCCCC(=O)OCC(=O)[C@H]1[C@H](C)C[C@H]2[C@@H]3C[C@H](F)C4=CC(=O)C=C[C@]4(C)[C@@]3(F)[C@@H](O)C[C@@]21C`, for which the Potency entry in [1], in assay [3], in assay [4], in assay [5], in assay [17] and in [6] was “inactive” each time. Moreover, the Potency result in assay [8], in [9], in assay [18], in assay [10], in assay [13] and in assay [14] was “inactive” in each case. Besides, the Potency entry in assay [19] and in [15] was “inactive” each time. In assay [20], the PLD induction was -1.62% [at 7.66 µM]. For the same molecule, in [7], the molecule was classed as inactive. Moreover, the Potency in [12] was 0.0067 µM (active).
For the molecule `Cc1nn(C)c(Oc2ccccc2)c1/C=N/OCc1ccc(C(=O)OC(C)(C)C)cc1`, the Potency was 0.0137 µM (active) in [1], 0.0273 µM (active) in [2], 0.0273 µM (active) in assay [8] and 0.0306 µM (active) in [10]. Besides, the Potency result in assay [4], in assay [5], in assay [6], in assay [11], in assay [12] and in [13] was “inactive” throughout. Moreover, the Potency entry in assay [14] and in assay [19] was “inactive” throughout. The molecule was called inactive in assay [7].
Consider `O=C(O)CC(=O)C(=O)O`, for which the Potency result in assay [1], in assay [16], in assay [5], in assay [17], in [10] and in [11] was “inactive” throughout. The Potency entry in [13], in assay [19] and in [15] was “inactive” each time. In addition, the call in assay [7] was inactive. In assay [8], the Potency was 54.6 µM (active).

The values are drawn from PubChem BioAssay (Tox21).
